In the library only some 4.7% were active in any assay of this set; here they are far more common.
D1 potentiator: enhances dopamine response at the human D1 receptor; HEK293 TREx D1 cells, calcium flux, dopamine EC20 potentiation; 360,000 compounds, 0.036% hits; AID 504651; potentiation, % at 10 µM; P21728; in the data active = potentiation above about 30%
TRHR PAM: allosteric enhancers of human TRH receptor; TRHR cells, fluo-8 calcium fluorescence, EC20 TRH enhancement; enhancement, % at 2 µM; 360,000 compounds, 0.66% hits; in the data active = enhancement above about 30%
Target sequence (P34981 whole entry, looked up): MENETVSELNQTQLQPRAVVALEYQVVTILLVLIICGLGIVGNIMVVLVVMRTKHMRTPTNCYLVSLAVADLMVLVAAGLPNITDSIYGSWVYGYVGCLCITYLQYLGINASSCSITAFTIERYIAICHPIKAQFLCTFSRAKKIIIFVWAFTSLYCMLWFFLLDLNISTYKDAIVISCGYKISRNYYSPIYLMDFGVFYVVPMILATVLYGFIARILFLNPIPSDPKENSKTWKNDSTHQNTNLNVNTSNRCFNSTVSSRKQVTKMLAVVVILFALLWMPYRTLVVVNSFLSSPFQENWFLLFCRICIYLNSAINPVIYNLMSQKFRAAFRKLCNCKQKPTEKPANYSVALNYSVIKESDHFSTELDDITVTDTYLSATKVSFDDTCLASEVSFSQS
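Enhancer read-out: after compound pinning and an initial kinetic agonist-mode read, an EC20 of TRH (10 nM final) was injected and fluo-8 calcium signal (Ex 480/Em 530) followed at 1 s/cycle for 100 cycles in TRHR-expressing cells.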
D1 antag: antagonists of human D1 dopamine receptor; HEK293 TREx D1 cells, calcium flux, dopamine EC80; stronger effect = lower value; activity change, negative = inhibition, % at 10 µM; 360,000 compounds, 3.2% hits; P21728; in the data active = activity change below about -30%
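Kinetic fluorescence of a calcium dye serves as the read-out. D1-expressing Hek293 Trex cells, induced overnight at 30 C, are exposed to compound for 180 s before an EC80 dopamine addition, then read 180 s further.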
TRHR agonist: activates the human TRH receptor; activation, % at 2 µM; 360,000 compounds, 0.18% hits; TRHR cells, calcium flux fluo-8, FDSS agonist mode; P34981
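Fluo-8-loaded TRHR cells; 10 s baseline, compound added, kinetic Ca2+ fluorescence read 1/s, agonist mode.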
D1 ag: agonists of human D1 dopamine receptor; HEK293 T-REx D1 cells, calcium flux, agonist mode; 360,000 compounds, 1% hits; activation, % at 2 µM; AID 504660
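Tetracycline-induced HEK293 TREx D1 cells, force-coupled to calcium signalling, were dye-loaded with a no-wash calcium kit. Compound was pin-added after a 10 s baseline. Fluorescence was read kinetically at 1 cycle/s for 180 s, with calcium rises flagged as agonism.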
A number is an active result; - = inactive; . = no result shown; ! = repeats disagree. Cut-off read from the data, not from the text of the source, unless noted: active = activation above about 30%; inactive = the rest.

SMILES	D1 potentiator	TRHR PAM	D1 antag	TRHR agonist	D1 ag
CCOc1cc(C(Nc2cc(C)ccn2)c2ccc3cccnc3c2O)ccc1OC (stereo not given)	-	41	-	-	-
COc1cc(/C=C2\SC(=Nc3ccccc3)NC2=O)cc(Cl)c1O	-	-	-	150.2	156.6
O=C(OCCOc1ccccc1)c1cccc(S(=O)(=O)N2CCOCC2)c1	-	-	-	-	-
C=CCc1c(C)nc2nc(SCC(=O)Nc3ccccc3CC)nn2c1C	-	-	-	-	-
CC(C)(C)OC(=O)CC(=O)NNC(=O)c1cc2ccccc2[nH]1	-	-	-	-	-
CC(=O)c1ccc(OC(=O)C2c3ccccc3Oc3ccccc32)cc1	-	-	-	-	-
COc1ccc([C@H]2CC(=O)C=C(c3cc(OC)ccc3OC)C2)cc1	-	-	-34.5	-	-
Nc1nc(-c2cccs2)c(CC(=O)O)s1	-	-	-38.4	-	-
COc1ccc(NC(=O)/C(C#N)=C\c2ccc(N3CCOCC3)o2)cc1	-	-	-	74.6	212.9
COc1ccc(O)c(C(=O)c2cnn(C(=O)c3cc(C)oc3C)c2)c1	-	-	-46	-	-
Cc1ccc(C(=O)NCCCNc2ccccc2[N+](=O)[O-])cc1	-	-	-44	-	-
COc1ccc(CCNC(=O)c2c(C)noc2C)cc1	-	-	-42.9	-	-
COc1ccc(/C=C/c2nc(C#N)c(N3CCC(C(N)=O)CC3)o2)cc1OC	-	-	-	-	-
O=C(/C=C/c1ccccc1)NCCSCc1ccccc1Cl	-	-	-31.8	-	-
CCn1c(/C=C/c2ccccc2)nc2ccccc21	-	-	-39.4	-	-
COC(=O)Cc1ccc(NC(=S)N2CCN(c3cccc(O)c3)CC2)cc1	-	-	-37.9	-	-
Cc1ccc2[nH]c(CSc3nnc(NC(=O)c4ccccc4F)s3)cc(=O)c2c1	-	-	-32	-	-
COc1ccc(Cn2c(C(=O)O)c(CNCCc3ccccc3Cl)c3ccc(C)cc32)cc1	-	-	-	-	-
CCOC(=O)c1c(C=O)c(C)n(Cc2ccc(C)cc2)c1C	-	-	-56.0	-	104.1
Cn1c(/C(C#N)=C(\O)c2cccc(F)c2)nc2ccccc21	-	-	-	-	-
CC(NC(=O)Nc1cc(Cl)ccc1Cl)c1c(-n2cccc2)sc2c1CCCC2 (stereo not given)	-	-	-	-	-
Cc1sc2nc(-c3cccnc3)[nH]c(=O)c2c1-c1ccccc1	-	-	-48.7	-	-
COc1ccc(C[C@H]2CN3C(=NC[C@@H]3C(C)C)N2C[C@H](C)NC(=O)c2ccc(C)c(Br)c2)cc1	-	-	-	-	-
CCOC(=O)c1sc(=S)n(C)c1C	-	-	-	-	-
Clc1cccc(-n2ncc3c(NCCCn4ccnc4)ncnc32)c1	-	-	-40	-	-
SMILES	D1 potentiator	TRHR PAM	D1 antag	TRHR agonist	D1 ag
O=C(CC(c1ccccc1)c1ccccc1)Nc1ncn[nH]1	-	-	-36	-	-
Cc1cc(C)c(NC(=O)CS(=O)CC(=O)N2CCN(c3cccc(C)c3C)CC2)c(C)c1 (stereo not given)	-	-	-	-	-
CC(C)CCNC(=O)c1csc2c1CCCCC2	-	-	-	-	-
O=[N+]([O-])c1c(NCCCO)cc(Sc2ccc(Cl)cc2)c2nonc12	-	-	-40.0	-	-
COc1ccc(C(=O)NCCSc2c(C)[nH]c3ccccc23)cc1	-	-	-	-	-
Cc1ccsc1/C=C/c1n[nH]c(=O)c(C#N)c1C	-	-	-33	-	-
CC(=O)Nc1ccc(OCCC[n+]2ccccc2)cc1	-	-	-	-	-
COc1ccc(C(=O)N2CCCC(Nc3ccc(F)c(F)c3)C2)c(OC)n1 (stereo not given)	-	-	-35.0	-	-
Fc1ccc(N2CCN(c3ncnc4nc[nH]c34)CC2)cc1	-	-	-54	-	-
COc1cc(-c2noc(CCC(=O)Nc3cc(C)ccc3C)n2)cc(OC)c1OC	-	-	-	-	-
O=C(N/N=C/c1cc(Br)cs1)C(O)c1ccccc1 (stereo not given)	-	-	-	-	-
OC(CNCc1ccc(-c2ccccc2)cc1)c1ccccc1 (stereo not given)	-	-	-	-	56.3
Cc1nnc(N2CCN(c3ccccc3F)CC2)c2c1nnn2Cc1ccccc1Cl	-	-	-	-	-
Cc1ccc(C)c(NC(=O)COC(=O)CCNC(=O)c2ccco2)c1	.	-	-50.3	-	-
CCOC(=O)C(=O)Nc1ccc(Oc2ccccc2)cc1	-	-	-33	-	-
Cc1cccc(S(=O)(=O)c2cn(C)c3cc(N4CCN(c5ccccc5)CC4)c(F)cc3c2=O)c1	-	31.7	-	-	-
CCN(CC)c1ccc(/C=C/c2cc(-c3ccccc3)c3ccccc3n2)cc1	-	-	-57	89	325
Cc1ccc(C)c(NC(=O)Nc2csc3c2CCCC3)c1	-	-	-	-	-
COC(=O)c1ccc(NC(=O)CCc2c(C)nn(-c3ccc(N4CCCCC4)nn3)c2C)cc1	-	-	-	-	-
CC(=O)c1cccc(CN2CCCC(C(=O)Nc3ccc(-c4ccco4)cc3)C2)c1 (stereo not given)	-	-	-46.4	-	-
O=C(COC(=O)C1CC1)Nc1ncc(Cl)cc1Cl	-	-	-	-	-
O=c1/c(=C\c2ccc(O)cc2)sc2n1C(c1ccccc1)C(c1ccccc1)=NN=2 (stereo not given)	-	-	-51	-	33
COc1ccccc1NC(=O)NNC(=O)c1ccc2ccccc2c1O	-	-	-36	-	-
Cc1ccc2nc(N3CCC(C(=O)NCc4ccc(F)cc4)CC3)[nH]c2c1	-	-	-	-	-
CCCCSc1nc2c(c(C(F)(F)F)c1C#N)CCC2	-	-	-	-	-
SMILES	D1 potentiator	TRHR PAM	D1 antag	TRHR agonist	D1 ag
COc1cc(C(=O)NCc2ccccc2)ccc1OC(F)F	-	-	-	-	-
Cc1cc(OCC(=O)Nc2ccncc2)c(C)cc1Br	-	-	-33	-	-
O=C(CCS(=O)(=O)c1ccccc1)N1CCN(c2cccc(C(F)(F)F)c2)CC1	-	-	-	-	-
CCCCc1nnc(NC(=O)C2CC(=O)N(c3ccc4c(c3)OCCO4)C2)s1 (stereo not given)	-	-	-	-	-
CN(C)c1ccc(/C=C/c2ccc3ccccc3[n+]2C)cc1	-	-	-	-	-
CSc1ccc(C2c3[nH]c4ccccc4c3CCN2C(=O)CCC2CCCC2)cc1 (stereo not given)	-	-	-	-	-
COc1ccc(CN2CCc3nc(N4CCN(c5ccc(F)cc5)CC4)ncc3C2)c(OC)c1OC	-	-	-	-	-
COc1ccc(S(=O)(=O)N2CCC(C(=O)NCc3ccc(C)cc3)CC2)cc1	-	-	-	-	-
COc1cc(NC(=O)c2c(C)oc3ncnc(N4CCCCC4)c23)cc(OC)c1	-	-	-	-	-
Cc1c(NC(=O)Nc2ccc3c(c2)OCO3)cccc1[N+](=O)[O-]	-	-	-44.4	-	-
Cc1n[nH]c(C)c1CCc1nc2c3ccccc3nc(SCC(=O)Nc3ccc(F)cc3)n2n1	-	-	-	-	-
O=C(NNC(=S)NC(=O)c1cccc([N+](=O)[O-])c1)c1ccc(O)cc1	-	-	-	-	-

Source: PubChem BioAssay
